# Screening results as filed in PubChem BioAssay.
# GBA activity = human lysosomal glucosylceramidase modulation; P04062; purified enzyme, resorufin glucoside fluorescence (screen aimed at inhibitors), 20 min; Potency, µM; 48,000 compounds, 1.1% hits; AID 360; in the data active = potency below about 15 µM; inconclusive = mostly about 16 µM to 33 µM;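 also: the screen sought inhibitors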
#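 Compounds titrated against 0.2 nM normal enzyme, 30 uM resorufin beta-D-glucopyranoside substrate, citrate/phosphate buffer with taurocholate and tween-20, pH 5.9. Reaction ran 20 min at room temperature; fluorescence (Ex 548/Em 600) gave AC50.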
# Bst PK mod = pyruvate kinase (B. stearothermophilus) modulation | purified pyruvate kinase, luminescence ATP production; ribose 5-phosphate activator present at AC10 | Potency, µM | 51,000 compounds, 1.2% hits | AID 361; in the data active = potency below about 11 µM; inconclusive = mostly about 12 µM to 25 µM;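 the screen sought inhibitors and activators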;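 also: scaled between full activation by ribose 5 phosphate and full inhibition by luteolin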
# FLuc inh = firefly luciferase inhibition. purified firefly luciferase, luminescence, 8 min. Potency, µM (doses to about 57.1 µM), without a hit: at the top dose activity change, negative = inhibition, hits mostly inhibitors. 72,000 compounds, 2.2% hits; active = well fitted inhibition curve with a large enough effect; inconclusive = small, poorly fitted or top-dose-only effect; also: % is scaled to controls: 0 for no effect and ±100 for the full control effect; nearly all actives have a fitted effect of over 40% in size
# Target sequence (P08659 whole entry, looked up): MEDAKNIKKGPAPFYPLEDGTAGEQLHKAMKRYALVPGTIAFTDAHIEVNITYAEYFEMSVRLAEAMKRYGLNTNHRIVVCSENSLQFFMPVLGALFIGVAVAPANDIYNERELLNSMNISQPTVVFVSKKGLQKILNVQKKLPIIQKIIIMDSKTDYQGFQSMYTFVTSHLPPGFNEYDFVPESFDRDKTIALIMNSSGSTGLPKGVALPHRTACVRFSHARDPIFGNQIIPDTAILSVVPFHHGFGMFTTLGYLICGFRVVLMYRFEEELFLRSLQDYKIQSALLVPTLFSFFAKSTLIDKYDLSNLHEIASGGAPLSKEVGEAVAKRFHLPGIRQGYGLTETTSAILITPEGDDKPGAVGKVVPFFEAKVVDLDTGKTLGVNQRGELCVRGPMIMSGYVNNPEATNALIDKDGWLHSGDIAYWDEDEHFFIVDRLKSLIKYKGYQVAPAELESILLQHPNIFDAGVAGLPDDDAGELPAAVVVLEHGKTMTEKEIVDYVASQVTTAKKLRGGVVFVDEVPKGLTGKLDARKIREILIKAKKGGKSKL
#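 Luminescence read-out after 8 min at room temperature; enzyme reaction used luciferin plus 10 uM ATP (linear range) in imidazole buffer pH 7.2 with KCl, MgCl2, Tween 20 and BSA. Each sample was run as a titration.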
# An asterisk follows results filed as active; i = inactive; ? = inconclusive; · = no result shown; [ ] = dose if it differs, or a comment. The list is not random: actives were taken first. Their share in the collection is about 3.2%. Potency is read from the fitted curve at half-maximal effect.
SMILES,GBA activity,Bst PK mod,FLuc inh
O=C(OCc1nc2ccccc2s1)c1cccs1,>77,·,10µM*
O=C(OCc1nnc(-c2ccc(Cl)cc2)o1)c1ccncc1,>77,i,-2%
COc1ccc(-c2cc([C@H](O)[C@@H]3CCCCN3)c3ccccc3n2)cc1,·,·,-6%[11.4 µM]
C=CCNc1oc(-c2ccc(OCC)cc2)nc1C#N,?,5.3*,-2%
CC1Cc2ccccc2N1C(=O)c1ccc2c(c1)nnn2C (stereo not drawn),>77,>57,3%
O=C(O)CCCCCC[C@@H]1C(=O)NC(=O)N1CC[C@@H](O)C1CCCCC1,·,·,-3%
CS(=O)(=O)Nc1cccc(-c2cncnc2-n2ccnc2)c1,·,·,2%[2.29 µM]
c1ccc(COc2ccc(OCCCn3cncn3)cc2)cc1,>77,·,20µM*
COc1cc(-c2cc(C(=O)N3CCN(c4ccccn4)CC3)c3ccccc3n2)cc(OC)c1OC,15*,>57,0%
CCOC(=O)Cc1nc2ccccc2[nH]1,>77,>57,-1%
C[N+](C)(C)c1ncnc2c1ncn2[C@@H]1C[C@H](O)[C@@H](CO)O1,·,·,3%[11.4 µM]
C=CCn1c(COc2cccc(C)c2)nnc1SCC(=O)NC(=O)NCc1ccco1,>77,>57,3%
COC(=O)CSc1nc2cc(C)ccc2cc1C#N,>77,i,?
COc1ccc(-c2nc3nc(C)c(Cc4ccccc4)c(=O)n3[nH]2)cc1,>77,>57,-6%
COCCn1c(=O)c(-c2cccc(C#N)c2)nc2cnc(N3CCOCC3)nc21,·,·,-4%[11.4 µM]
O=C(Oc1ccc2c(c1)OCO2)c1ccc(F)cc1Cl,>77,·,13µM*
CN(C(=O)c1cnccn1)c1nnc(-c2cccnc2)s1,>77,>57,4%
N#Cc1cc2c(nc1SCC(=O)N1CCCCC1)CCCC2,·,·,0%
C[C@@](O)(CNS(=O)(=O)c1ccccc1)c1ccccc1,·,·,3%[11.4 µM]
C=CCNc1oc(-c2ccc(OC)cc2)nc1C#N,15*,·,-23%
O=C(CN1CCOCC1)Nc1ccc(-c2nc3ccccc3[nH]2)cc1,·,i,16µM*
O=C1c2ccccc2[C@@H]([C@@H]2c3ccccc3C(=O)c3cc(Br)ccc32)c2ccc(Br)cc21,·,·,1%[11.4 µM]
O=S(=O)(c1ccccc1)c1nc(-c2ccco2)oc1N1CCCCCC1,>77,>57,-1%
O=C(/C=C\Nc1ccc2c(c1)OCO2)c1ccccn1,·,·,0.63µM*
CCOC(=O)c1sc(NC(=O)c2ccco2)nc1C,·,·,-7%
SMILES,GBA activity,Bst PK mod,FLuc inh
Cc1ccccc1-c1nccc(NCc2cccs2)n1,·,·,-1%[2.29 µM]
O=C(CN1CCN(c2ccccn2)CC1)Nc1ccc2ccccc2c1,>77,>57,40µM*
N#Cc1ccccc1-c1ccc2ncnc(NCc3cccs3)c2c1,·,·,0%[2.29 µM]
O=C(Nc1ccc(N2CCCC2)cc1)c1cccc(F)c1,>77,?,3.2µM*
CCOc1ccc2nc(N3CCC(C(=O)N4CCN(c5ncccn5)CC4)CC3)sc2c1,·,·,-19%
CCN(CC)CCNc1ccnc2cc(Cl)ccc12,>77,>57,0%
COCCNc1ncnc2c1cnn2Cc1ccc(Cl)cc1,>77,>57,0%
Cc1nc2cc(NC(=O)NCc3ccc4c(c3)OCO4)ccc2o1,>77,>57,-7%
CCNc1ncc2nc(-c3cccs3)c(=O)n(-c3ccc(OC)cc3)c2n1,·,·,-1%[11.4 µM]
CCOC(=O)c1[nH]c2ccc(OCC)cc2c1NC(=O)CN1CCCC(C)C1 (stereo not drawn),>77,i,4%
CNc1ncnc2c1ncn2[C@@H]1O[C@@H](CO)[C@H](O)[C@@H]1O,·,·,-4%
CCCCCOC(=O)c1[nH]c2c(c1C)C(=O)C(C(=O)OC)C(C)C2 (stereo not drawn),?,>57,?
O=C(Cn1cccc1)Nc1ccc(OC(F)(F)F)cc1,15*,>57,-4%
CC(C)=CCNc1ncnc2nc[nH]c12,·,·,2%[11.4 µM]
O=C(CN1CCOCC1)Nc1ccc(S(=O)(=O)N2CCCCCC2)cc1,·,?,0%
CCCn1nnc(NC(=O)c2ccc(OCC)c(Cl)c2)n1,>77,>57,-1%
CC1CCN(CC[C@@H]2CCCN2S(=O)(=O)c2cccc(O)c2)CC1,·,·,-5%
COc1ccccc1-c1nc(-c2cccc(C)c2)no1,>77,9.4*,13µM*
Cc1ccc2nc3ccc(N4CCN(C)CC4)nn3c(=O)c2c1,·,·,7.9µM*
O=C(/C=C/c1ccccc1)c1ccccc1,·,i,10µM*
CC1CCc2nc(NC(=O)CN3CCOCC3)sc2C1 (stereo not drawn),>77,>57,-9%
COc1cccc(NC(=O)Nc2cccs2)c1,>77,i,16µM*
COc1ccc(NC(=O)C2CCN(S(=O)(=O)c3cccc4cccnc34)CC2)cc1OC,·,·,3%
c1ccc(-c2noc(-c3ccc4c(c3)OCO4)n2)nc1,>77,0.86*,0.79µM*
C[C@@H]1/C=C\CC(=O)OC[C@H]2O[C@@H](C=C[C@@H]2O)[C@H](C)/C=C\CC(=O)OC1,·,·,1%[11.4 µM]
SMILES,GBA activity,Bst PK mod,FLuc inh
O=C(/C=C\c1ccc(O)cc1)c1ccc(O)cc1O,·,·,25µM*
O=C(COC(=O)c1ccccn1)Nc1c(Cl)cccc1Cl,>77,i,-1%
CCOc1ccc2nc(N3CCCC(C(=O)NCCCN4CCOCC4)C3)sc2c1 (stereo not drawn),·,·,25µM*
O=C(Nc1cccc(Cl)c1Cl)c1ccncc1,·,·,1%
CCOC(=O)C1CCCN(C(=O)Cn2sc3nc(C)cc(C)c3c2=O)C1 (stereo not drawn),·,·,13µM*
N[C@H](CO)C(=O)NCC(=O)O,·,·,2%[11.4 µM]
Fc1ccc(Nc2nc(N3CCOCC3)c3ccccc3n2)cc1,·,·,-2%
C[C@@H]1O[C@H]2C3=C(C(=O)[C@H]4O[C@@H]4[C@H]3O)[C@@H]1[C@@H]1[C@@H](C)OC=C3[C@H](O)[C@H]4O[C@@H]4/C(=N\OCc4ccccc4)[C@]312,·,·,0%[11.4 µM]
O=c1c(CCc2ccccc2)nc2cnc(N3CCNCC3)nc2n1CCc1ccccc1,·,·,0%[11.4 µM]
O=C(O)c1ccncc1.O=C(O)c1ccncc1.[NH2-].[NH2-].[Pt],·,·,5%[11.4 µM]
C(=N/Nc1nnc2c(n1)[nH]c1ccccc12)/c1cccnc1,·,·,-7%[11.4 µM]
COC(=O)C/C=C\[C@@H](C)[C@@H]1C=C[C@H](OC(C)=O)[C@H](COC(C)=O)O1,·,·,1%[11.4 µM]
CO[C@]1(NC(=O)[C@H](C(=O)O)c2ccc(O)cc2)C(=O)N2C(C(=O)O)=C(CSc3nnnn3C)CO[C@H]21,·,·,-2%[25.5 µM]
CNc1nc(-c2cccnc2)nc2ccccc12,·,·,1%[2.29 µM]
Cc1c(-c2nc(N)nc(Nc3ccccc3)n2)oc2ccccc12,i,?,25µM*
c1ccc(-c2nnc(-c3ccco3)o2)cc1,>77,i,-23%
O=C(Oc1ccc(-c2cnc3ccccc3n2)cc1)c1ccco1,·,·,5µM*
O=C(Nc1cnc2ccccc2c1)c1ccco1,>77,i,20µM*
O=C(Nc1ccc(CN2CCCCC2)cc1)c1ccc2c(c1)OCO2,·,>57,-20%
CO[C@H]1COC(=O)C/C=C\[C@H](C)[C@H](OC)COC(=O)[C@@H](C)COC(=O)C/C=C\[C@@H]1C,·,·,0%[11.4 µM]
CC1=C(C#N)C(c2ccoc2)C(C(=O)OCc2ccccc2)=C(N)S1 (stereo not drawn),12*,>57,0%
O=C(c1cnccn1)N1CCC2(CCCN(c3ccccc3)C2)CC1,·,·,1%[11.4 µM]
